This is a sample that favours compounds with a hit; in the whole collection about 5.7% have one here.
Giardia kill: Giardia lamblia killing; Giardia lamblia trophozoite viability; activity change, % at 7.66 µM, hits read low; actives 0.15% (n = 340,000); in the data active = activity change below about -80%; inconclusive = between about -30% and that limit;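 note: parasites exposed to compound for two days anaerobically before the ATP read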
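Media and compound were dispensed first, then trophozoites at 100 cells/well; plates sat 48 hrs at 37 deg C without oxygen before ATP luminescence reagent was added and read after 15-30 min at room temperature.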
PI4K2A inh: inhibitors of human PI4K2A. actives 0.13% (n = 420,000). Q9BTU6. activity change, negative = inhibition, % at 76.9 µM. purified PI4K2A, ADP-Glo luminescence, 1 h; active compounds read low; in the data active = activity change below about -50%; inconclusive = mostly about -30% to -49%;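 note: -100% = wells without enzyme as full effect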
Target sequence (Q9BTU6 whole entry, looked up): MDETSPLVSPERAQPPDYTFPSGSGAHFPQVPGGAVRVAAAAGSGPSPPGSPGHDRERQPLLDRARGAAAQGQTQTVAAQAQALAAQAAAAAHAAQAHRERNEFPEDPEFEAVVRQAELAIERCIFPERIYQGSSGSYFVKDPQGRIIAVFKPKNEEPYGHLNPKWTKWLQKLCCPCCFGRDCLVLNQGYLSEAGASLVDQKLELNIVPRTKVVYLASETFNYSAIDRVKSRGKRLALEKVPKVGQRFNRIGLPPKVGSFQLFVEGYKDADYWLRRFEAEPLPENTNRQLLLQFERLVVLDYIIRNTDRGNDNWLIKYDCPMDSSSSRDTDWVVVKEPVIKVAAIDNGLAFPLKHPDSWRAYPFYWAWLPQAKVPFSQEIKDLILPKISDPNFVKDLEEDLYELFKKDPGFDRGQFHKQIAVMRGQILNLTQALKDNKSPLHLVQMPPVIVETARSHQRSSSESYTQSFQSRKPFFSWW
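Compounds are screened against recombinant PI4K2A using PI as substrate and ATP, the latter dispensed at 300 microM. Reactions run one hour at ambient temperature before ADP-Glo detection; full inhibition defined by wells lacking enzyme.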
KB-3-1 tox: kills parental KB-3-1 adenocarcinoma cells; KB-3-1 viability, CellTiter-Glo ATP luminescence, 72 h; Potency, µM (top dose mostly 46.1 µM), most hits filed as cytotoxic; actives 1.4% (n = 400,000); note: potency is the fitted concentration of half-maximal effect; nearly all actives have a fitted effect of over 60% in size
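Using CellTiter-Glo luminescence, growth of non-resistant KB-3-1 adenocarcinoma cells is assessed 72 h after pin-tool compound addition at 37 °C. Normalized responses across the concentration series yield fitted curves.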
Nrf2 inh: Nrf2 pathway inhibition; Potency, µM (titrated, usually from 46 µM), inactives show at the highest dose activity change, negative = inhibition, most hits filed as inhibitors; actives 2.1% (n = 360,000); A549 ARE-Fluc reporter, luciferase luminescence, 18-24 h; note: potency is the fitted concentration of half-maximal effect; nearly all actives have a fitted effect of over 60% in size
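A549 ARE_Fluc cells (5000/well, 5% FBS OPTI-MEM) pre-incubated 2 h, then treated with compounds 18-24 h at 37C/5% CO2 in concentration-response. CellTiter-Fluor viability read first; BugLite luciferase luminescence after 15 min at room temperature gives Nrf2 activity.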
A549 viability: kills or reduces viability of A549 cells in Nrf2 counter-screen | actives 0.16% (n = 390,000) | A549 ARE-Fluc cells, CellTiter-Fluor viability, 18-24 h | Potency, µM (doses to about 46 µM), for the others: at the top dose activity change, negative = cytotoxicity, usual class: inhibitors; note: potency is the fitted concentration of half-maximal effect
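Cytotoxicity counterscreen: CellTiter-Fluor fluorescence was measured in A549 ARE_Fluc cells after 18-24 h of compound exposure in a concentration series. The subsequent BugLite luminescent read reports ARE-luciferase activity.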
KB-V1 cytotox: KB-V1 MDR subline cytotoxicity; Potency, µM (doses to about 46.1 µM), usual class: cytotoxic; KB-V1 MDR cells viability, CellTiter-Glo, 72 h; actives 3.4% (n = 400,000); note: potency is the fitted concentration of half-maximal effect; nearly all actives have a fitted effect of over 60% in size
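Readout: CellTiter-Glo luminescence, 10 min after addition. Cells: KB-V1 MDR subline, 72 h at 37 degrees C with compound. Analysis: corrected, normalized data fitted to concentration-effect curves.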
* marks the source's active call; other numbers are inactive results; i = inactive; ? = inconclusive; . = no result given. Unless noted, calls come from the whole dose curve; as a rule, active = well fitted curve in the direction sought with a large enough effect; inconclusive = small, poorly fitted or top-dose-only effect, or another doubt; inactive = no such curve, though single readings can be large; an effect the other way counts as inactive or inconclusive. Unless noted, % is set by controls: 0 for no effect and ±100 for the full control effect.

SMILES	Giardia kill	PI4K2A inh	KB-3-1 tox	Nrf2 inh	A549 viability	KB-V1 cytotox
COc1ccc(C2Nc3ccc(Cl)cc3C(=O)N2Cc2ccccc2)cc1COc1ccc(NC(C)=O)cc1 (configuration not stated)	.	.	.	?	0%	.
Cc1cc2c(s1)c1cnn(Cc3ccc(C(C)(C)C)cc3)c(=O)c1n2C	.	.	.	8%	0%	.
COc1ccc(/C=C/C(=O)c2ccc(O)cc2)cc1CN1CCOCC1	17	-4	16µM*	-12%	2%	?
CN(C)c1cccc(/C=C2\CC3(OC(=O)c4ccco4)CCCN2C3)c1 (configuration not stated)	.	-2	.	.	.	.
CCC(c1nnnn1Cc1ccccc1)N(Cc1ccco1)Cc1cc2cc(OC)ccc2[nH]c1=O (configuration not stated)	-3	-2	?	?	-13%	i
Cn1nc(N)c2ncc(-c3ccc(Cl)cc3)nc21	.	-16	i	.	.	7.3µM*
COc1ccc(C2OC(=O)CC2C(=O)NC2CCCCCC2)cc1OC (configuration not stated)	3	2	i	.	-20%	13µM*
COc1ccc(-c2cc(C3C4C=CCC(C)C4C(=O)N3Cc3ccccc3)ccc2F)cc1 (configuration not stated)	-4	.	.	-28%	11%	.
OC1(c2ccc(Cl)cc2)CCNCC1	.	0	.	.	.	.
CC(=Nc1ccccc1)c1sc2ccccc2c1O	-3	0	i	?	-5%	21µM*
O=C(c1cccs1)c1coc2ccc(O)c(CN3CCOCC3)c12	7	-1	i	-16%	4%	2.9µM*
Cc1ccc(NC(=O)NCc2c(-n3cccc3)sc3c2CCCC3)c(Cl)c1	.	-1	i	1%	1%	i
CCOC(=O)c1c(C)[nH]c(C)c1S(=O)(=O)N1CCN(c2cc(Cl)ccc2C)CC1	.	-5	.	11%	9%	.
COc1ccc(/C=C2\CCOC2=O)cc1	-1	-1	i	?	8%	i
CCC[C@H]1[C@@H](NC(=O)C#Cc2ccccc2)CC[C@@]23CCCN2C(=O)CCC[C@@H]13	.	-2	.	.	.	.
COC(=O)[C@]12C[C@H](CC(=O)NCc3cccs3)C(=O)N(CCC3=CCCCC3)C1=C[C@H](C1CCCC1)O[C@@H]2C	.	1	.	.	.	.
O=C(Nc1ccc(NC(=O)c2ccco2)cc1)c1ccco1	5	5	i	9%	-5%	i
COc1cccc(CN(C(=O)Cc2c[nH]c3ccccc23)C(C(=O)NC2CCCCC2)c2ccc(C)o2)c1 (configuration not stated)	-9	-5	?	21µM*	?	21µM*
O=c1oc2cc(Oc3ccc(C(F)(F)F)cc3[N+](=O)[O-])ccc2c2c1CCC2	2	-2	i	9%	2%	21µM*
O=C(Nc1cnn(Cc2ccc(Cl)cc2Cl)c1)c1cc(-c2cccs2)on1	11	1	i	.	-7%	?
O=C(CSc1nc2sc3c(c2c(=O)n1-c1ccc(Cl)cc1)CCCC3)c1ccccc1Cl	.	-8	.	.	.	.
COc1ccccc1CNS(=O)(=O)c1cc(C(=O)N(C)Cc2cccnc2)c(Cl)cc1Cl	2	1	?	?	8%	5.2µM*
O=C(NCCCN1CCOCC1)C(=O)N/N=C/c1c(Cl)cccc1Cl	4	-1	i	7%	10%	i
O=C(CN1CCN(c2ccccc2O)CC1)NC(c1ccccc1)c1ccccc1	-20	0	i	1%	0%	4.1µM*
O=C(NC(NC1CCS(=O)(=O)C1)C(Cl)(Cl)Cl)c1cccc(Cl)c1 (configuration not stated)	16	3	i	-15%	-1%	23µM*
SMILES	Giardia kill	PI4K2A inh	KB-3-1 tox	Nrf2 inh	A549 viability	KB-V1 cytotox
Cc1ccc(C)c(S(=O)(=O)N2CCC3(CC2)OCCN3S(=O)(=O)c2cccs2)c1	8	-1	i	?	-7%	i
COc1ccc(NC(=S)NNC(=O)c2nnn(-c3ccccc3)c2C)cc1	8	4	i	-13%	-4%	18µM*
Cc1ccc(S(=O)(=O)N(C)C[C@@H]2OCc3ccccc3-c3c(n(C)c4ccccc34)C(=O)N([C@H](C)CO)C[C@@H]2C)cc1	.	0	?	.	.	?
Cc1cc2c(c(C)c1Cl)C(c1ccc3c(c1)OCO3)CC(O)(c1ccccc1)O2 (configuration not stated)	3	.	.	?	-18%	.
CS(=O)(=O)c1ccc(C(=O)Nc2cc(-c3ccccc3)nn2-c2ccccc2)cc1	-2	-9	i	15µM*	-13%	i
O=C(C1CCN(S(=O)(=O)c2ccc(Cl)s2)CC1)N1CCN(c2ccccc2)CC1	?	8	i	-20%	1%	18µM*
COc1ccccc1C(=O)Nc1ccc2c(c1)nc(CCNC(=O)c1ccco1)n2C	-1	-5	1.6µM*	?	?	?
Cc1ccc(C(=O)NC(=S)Nc2cccc3nsnc23)cc1	-25	0	i	?	-7%	i
CC(C)c1cc(CN2C(C)COCC2C)cc(C(C)C)c1O (configuration not stated)	5	-6	?	3%	4%	16µM*
CCOC(=O)C1=Nc2ccccc2C1=[N+]=[N-]	?	8	?	?	?	2.6µM*
CN(C)c1nc2c(c(=O)[nH]c(=O)n2C)n1Cc1ccccc1Br	7	4	?	-5%	-2%	21µM*
CCCCC[C@H](C)N1C[C@H](COCc2ccccc2)Oc2cc(N3CC[C@H](N(C)C)C3)ccc2S1(=O)=O	.	-1	?	.	.	21µM*
COC(=O)c1cccc(/C=N/NC(N)=S)c1O	1	-7	?	-13%	-4%	15µM*
CC1=NN(c2ccc(S(=O)(=O)O)cc2C)C(=O)C1	-2	-68*	i	1%	0%	i
CCOC(=O)c1c(CN2CCOCC2)oc2ccc(OC)cc12	-6	-1	i	?	14%	16µM*
Cc1ccc(S(=O)(=O)N2CCN(C(=O)c3cccn3C)CC2)cc1	.	7	.	.	.	.
Cc1nc(N2CCN(Cc3ccc(Cl)cc3)CC2)c2oc3ccccc3c2n1	6	-1	i	?	1%	?
COc1ccc(C(=O)C[n+]2cc(-c3ccc(OC)cc3)n3c2CCCC3)cc1	-24	2	?	8.2µM*	-9%	?
O=C1NC(c2ccccc2)N=C2Oc3ccccc3C=C12 (configuration not stated)	-13	13	1.3µM*	?	-12%	4.1µM*
O=C(c1cc([N+](=O)[O-])ccc1Cl)N1CCN(c2ccc(F)cc2)CC1	-10	2	i	-10%	9%	i
Cc1sc2ncnc(NCC3CCCO3)c2c1C (configuration not stated)	-26	14	i	21µM*	-12%	i
COC(=O)[C@]12C[C@H](CC(=O)NCCC(C)C)C(=O)N(Cc3ccco3)C1=C[C@H](C1CCCC1)O[C@@H]2C	.	4	.	.	.	.
O=C(Nc1cc(Cl)ccc1N1CCOCC1)c1cccnc1	11	2	i	23%	12%	i

Assay outcomes (PubChem)
